SARS-CoV-2 infection rate data for twelve molecules are collected here from the supplement of paper PMC13380429.

The subject of this assay is Vero E6 infected with SARS-CoV-2. In words: SARS-CoV-2 infection rate relative to infected DMSO; higher = more infection, active = 60 or less. Particulars: 24 h.
As for `Cc1cccc(C)c1NC(=O)c1ccc(N)cc1` [ameltolide] (10 µM), the SARS-CoV-2 infection rate was 109% (inactive).

On to `CCCCNc1ncc2c(-c3ccc(CN4CCN(C)CC4)cc3)cn([C@H]3CC[C@H](O)CC3)c2n1` (10 µM), for which the SARS-CoV-2 infection rate is 119% (inactive).

Turning to `CN1CCCC(n2nc(Cc3ccc(Cl)cc3)c3ccccc3c2=O)CC1` (configuration not stated) [azelastine] (10 µM), the SARS-CoV-2 infection rate is 72% (inactive).

Turning to `O=C(/C=C/c1ccc(O)c(O)c1)O[C@@H]1C[C@](O)(C(=O)O)C[C@@H](O)[C@H]1O` [chlorogenic-acid] (10 µM), the SARS-CoV-2 infection rate is 112% (inactive).

For the molecule `CC(=O)[C@@]1(O)CC[C@H]2[C@@H]3C=C(Cl)C4=CC(=O)[C@@H]5C[C@@H]5[C@]4(C)[C@H]3CC[C@@]21C` (10 µM), the SARS-CoV-2 infection rate was 109% (inactive).

In the case of `CC(C)(C)NCC(O)c1ccccc1Cl` (configuration not stated) [tulobuterol] (10 µM), the SARS-CoV-2 infection rate is 115% (inactive).

`COc1ccc(C2C(=O)c3ccccc3C2=O)cc1` [anisindione] (10 µM): the SARS-CoV-2 infection rate was 114% (inactive).

In the case of `COc1cc(N2CCC(O)CC2)ccc1Nc1cc(Nc2ccccc2S(=O)(=O)C(C)C)c2cc[nH]c2n1` (0.833333 µM), the SARS-CoV-2 infection rate was 106% (inactive).

On to `CN1CCC(OC(c2ccccc2)c2ccccc2)CC1` [diphenylpyraline] (10 µM), for which the SARS-CoV-2 infection rate was 82.5% (inactive).

As to `O=C(O)[C@]1(Cc2cccc(Nc3nccs3)n2)CC[C@@H](Oc2cccc(Cl)c2F)CC1` (0.833333 µM), the SARS-CoV-2 infection rate was 106% (inactive).

In the case of `O=C(O)c1cc(=O)c2ccccc2[nH]1` [kynurenic-acid] (10 µM), the SARS-CoV-2 infection rate was 97% (inactive).

Turning to `Cc1ccc2c(c1)C1(CCN(CCc3nc(-c4ccccc4)oc3C)CC1)OC(=O)N2` (0.833333 µM), the SARS-CoV-2 infection rate is 104% (inactive).
